High-throughput results deposited in PubChem BioAssay by SRMLSC.
This is a sample that favours compounds with a hit; in the whole collection about 6.3% have one here.
Spn DPM-DC inh: S. pneumoniae DPM-DC inhibition. purified DPM-DC, PK/LDH coupled NADH fluorescence. calls only at 10 µM. 65,000 tested, 0.49% active. AID 556;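 active means the 320 compounds with the highest percent inhibition in the single-dose primary screen, excluding strongly autofluorescent ones, cut at about 32% in these data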;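 further: kinetic rate of NADH fluorescence loss reporting ADP formed by the decarboxylase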
NADH enzymes: inhibitors of enzymes used to reach an NAD/NADH endpoint. coupled PK/LDH NADH assays, four targets. IC50, µM (top dose mostly 10 µM), inactives show top-dose inhibition. 65,000 tested, 0.02% active. AID 774;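 active means single-dose screening hits from any of four coupled enzyme assays that gave an IC50 when retested across doses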;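 further: the DPM-DC format reads NADH fluorescence rather than 340 nm absorbance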
A340 absorber: compounds absorbing at 340 nm; 65,000 tested, under 10 active; compound absorbance at 340 nm, fold over control; fold change at 10 µM; AID 708;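 active means at 10 µM dose, initial 340 nm absorbance at least 2 fold that of control wells; inactive means change under 2 fold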;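 further: initial absorbance extrapolated from kinetic A340 decline of NADH oxidation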
PMK inhibit: inhibitors of Streptococcus pneumoniae phosphomevalonate kinase | purified PMK, PK/LDH-coupled NADH absorbance 340 nm | inhibition, % at 10 µM | 65,000 tested, 0.49% active | AID 539;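 active means top-ranked compounds by inhibition in the single 10 µM screen, taking a fixed number of the strongest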;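 further: 0% = full reaction with DMSO carrier and 100% = background rate without enzyme reaction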
Autofluor 339: intrinsic fluorescence of library compounds, ex339/em460 – biochemical, MLSMR library, data from DPM-DC assay, artefact control, profiling panel | compound autofluorescence, ex339/em460 nm, NADH buffer; hits give high values; 1 = no-compound wells, NADH background | fluorescence fold increase at 10 µM | 65,000 tested, 5.5% active | AID 709;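 active means at 10 µM, mean starting fluorescence two-fold or more over control wells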;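 further: signal is the first read of a kinetic run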
Spn MK inh: S. pneumoniae mevalonate kinase inhibition; inhibition, % at 10 µM; purified MK, PK/LDH-coupled NADH absorbance 340 nm; 65,000 tested, 0.48% active;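 active means ranked among the strongest by inhibition in the single 10 µM screen, a fixed top-ranked set picked for dose follow-up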
* = called active by the depositor; i = inactive; . = not tested or not shown; + = active, no number; [ ] = remark or other dose.

SMILES | Spn DPM-DC inh | NADH enzymes | A340 absorber | PMK inhibit | Autofluor 339 | Spn MK inh
COC(=O)C1=C(C)NC(C)=C(C(=O)OC)C1c1ccccc1[N+](=O)[O-] | i | 4% | 0.98 | 7 | 0.57 | 4
COc1ccc2[nH]c(=O)c(CN(C(=O)COc3ccccc3)C(C)C)cc2c1 | i | 4% | 1.1 | 0 | 2.6* | 1
COC(=O)c1c(C(=O)OC)n(CCCN)c2ccc(C)cc12 | . | 4% | 0.99 | 0 | 2.4* | 5
CCn1c(-c2ccc(N(C)C)cc2)nc2ccccc21 | . | 6% | 1.1 | 7 | 3.9* | 4
COc1ccc(OC)c(NC(=O)c2c(NC(=O)CNCc3ccco3)sc3c2CCC3)c1 | . | 0% | 1.1 | 0 | 2.3* | 0
COc1cc2c(C#N)c(N3CCN(c4ccccc4OC)CC3)nc(N)c2c(N)n1 | +[fluoresces] | 3% | 1 | 0 | 2.4* | 12
O=c1cc(N2CCOCC2)[nH]c(=O)n1-c1ccc(Br)cc1 | i | 2% | 1 | 0 | 1.1 | 7
CCOC(=O)C1CCN(CC(=O)Nc2c(C(=O)OC)[nH]c3ccccc23)CC1 | i | 9% | 1 | 10 | 1.4 | 16
COc1ccccc1Oc1c(C)oc2cc(OC(=O)c3ccco3)ccc2c1=O | i | 12% | 1 | 8 | 2.6* | 8
O/N=C(\Cc1cscn1)c1ccc(O)cc1O | i | 7% | 1 | 9 | 1.1 | 12
CCOC(=O)CSc1nc(-c2cccs2)nc2c1c(=O)n(C)c(=O)n2C | i | 5% | 1.1 | 3 | 1.7 | 0
Cc1ccc(S(=O)(=O)c2cc3c(=O)n4ccccc4nc3n(Cc3ccco3)c2=N)cc1C | . | 1% | 1 | 0 | 3.5* | 2
COC(=O)c1ccc(S(=O)(=O)N(Cc2cc3cc4c(cc3[nH]c2=O)OCO4)C2CCCCC2)cc1 | . | 6% | 1 | 2 | 3.6* | 10
CCc1nc2ccccc2n1Cc1cc(=O)n2cc(C)ccc2n1 | i | 10% | 1.1 | 16 | 3.4* | 0
Fc1ccc(-n2c(-c3ccco3)nc3nc4ccccc4nc32)cc1 | . | 8% | 1.1 | 16 | 5.1* | 0
O=S(=O)(c1ccccc1)c1nc(-c2cccs2)oc1NCC1CCCO1 (stereo not given) | i | 3% | 1.1 | 5 | 1.1 | 0
CN(C(=O)C1CCCO1)c1nnc(-c2ccncc2)s1 (stereo not given) | . | 3% | 0.99 | 8 | 2.6* | 4
Cn1nnnc1SCc1cn2cccnc2n1 | . | 3% | 1 | 14 | 3.3* | 2
COc1nc(-c2ccc(Cl)cc2)ccc1-c1noc(-c2ccco2)n1 | i | 8% | 1.1 | 0 | 1.7 | 7
CCOC(=O)C(NC(=O)c1ccccc1)=C1C=C(C)OC(C)=C1 | i | 3% | 1.2 | 5 | 1.1 | 5
CCN(CC)c1ccc2cc(-c3nc4ccccc4n3C)c(=O)oc2c1 | . | 5% | 1.1 | 4 | 2.1* | 5
CCOc1cccc(C(=O)Nc2cccc(-c3nnc(-c4ccc(C)cc4)o3)c2)c1 | . | 1% | 1.4 | 1 | 3.6* | 0
COc1ccc(OC)c(NC2c3ncccc3C(=O)N2Cc2ccco2)c1 (stereo not given) | i | 14% | 1.1 | 17 | 1.1 | 26
CCOC(=O)CC1(CC(=O)OCC)NC(=O)c2c(C)sc(C(=O)OCC)c2N1 | . | 3% | 1 | 11 | 3* | 10
O=c1c2c3nc4ccccc4nc3n(CCN3CCOCC3)c2ncn1CCN1CCOCC1 | i | 9% | 1.1 | 15 | 1.3 | 6
SMILES | Spn DPM-DC inh | NADH enzymes | A340 absorber | PMK inhibit | Autofluor 339 | Spn MK inh
CN1CCN(CCCNC(=O)c2cc3c(=O)n(C)c4ccccc4c3s2)CC1 | . | 6% | 1.2 | 0 | 2.1* | 12
COc1ccc(CNC(=O)c2cc3c(=O)n4ccccc4nc3n(Cc3cccnc3)c2=N)cc1 | i | 6% | 1.1 | 0 | 1.9 | 5
COc1ccccc1NC(=O)c1c(NC(=O)c2ccco2)sc2c1CCC2 | . | 3% | 1.1 | 4 | 2.3* | 2
Nc1nnc(CCS(=O)(=O)c2cc(Cl)ccc2Cl)s1 | i | 18% | 1 | 0 | 1.1 | 53*
C=C(Cl)COc1ccc2c(C)cc(=O)oc2c1 | i | 7% | 1 | 6 | 1.7 | 11
O=S(=O)(Nc1cccc2ccccc12)N1CCCC1 | i | 9% | 1 | 8 | 2.5* | 3
COc1nc(-c2ccccc2)ccc1-c1noc(C)n1 | i | 6% | 1.1 | 0 | 1.3 | 9
COCCn1c(=NC(=O)c2ccc3c(c2)OCO3)c(C#N)cc2c(=O)n3cccc(C)c3nc21 | i | 3% | 1.1 | 9 | 1.3 | 0
CCOC(=O)C1CC=C(Cl)CC1C(=O)Nc1nccs1 (stereo not given) | i | 9% | 1 | 11 | 1.1 | 12
N#Cc1c(N)n(CCCN2CCOCC2)c2nc3ccccc3nc12 | . | 5% | 1 | 6 | 3.9* | 4
Cc1cccc(-c2nnc3n2N=C(c2ccccc2Br)CS3)c1 | i | 4% | 1.1 | 8 | 1.1 | 4
CC(=O)C1=C(O)C(=O)N(Cc2ccco2)C1c1ccc(F)cc1 (stereo not given) | i | 5% | 1 | 3 | 1 | 11
O=C(Cc1ccccc1)NCc1nc2ccccc2[nH]1 | i | 9% | 1 | 21 | 1.1 | 5
COc1ccc(Cn2c(=O)[nH]c3cc(C(=O)NCCCN4CCCC4=O)ccc3c2=O)cc1 | i | 7% | 1 | 13 | 1.2 | 8
COc1ccc(CN2CCN(C(=O)c3cccs3)CC2)cc1Br | i | 21% | 1.1 | 13 | 1.1 | 49*
O=C(O)CSc1cccc2cccnc12 | . | 4% | 1.1 | 6 | 2.2* | 2
O=C(NC1(C(F)(F)F)NC(=O)N(CC2CCCCC2)C1=O)c1ccco1 (stereo not given) | i | 7% | 1 | 10 | 1.1 | 10
COc1ccc(Cl)cc1S(=O)(=O)N1CCN(C(=O)c2ccco2)CC1 | i | 10% | 0.98 | 0 | 1.2 | 10
O=C(Nc1c(C(=O)N2CCOCC2)cnn1-c1ccccc1)c1ccco1 | i | 5% | 1 | 13 | 1.1 | 1
CN(C(=O)C1CCOC1)c1nnc(-c2cnccn2)s1 (stereo not given) | i | 9% | 1 | 14 | 1.3 | 0
Fc1ccc(-c2nc3nc4ccccc4nc3n2Cc2ccco2)cc1 | i | 4% | 1.1 | 8 | 1.4 | 2
NC(=O)c1cc2ccc(O)cc2oc1=Nc1ccccc1 | i | 9% | 1.1 | 8 | 1.9 | 7
CCOc1cccc(C(=O)Nc2cccc(-c3nnc(-c4ccccc4)o3)c2)c1 | i | 6% | 1.1 | 8 | 1.1 | 10
O=C(Nc1cccc(Cl)c1)c1cnn2cccnc12 | i | 7% | 1.1 | 5 | 1.1 | 13
COc1cccc(OC)c1OCCCCN1CCCC1 | i | 20% | 1.1 | 8 | 1 | 52*
CCOc1ccc(C2CC(c3ccc(F)cc3)n3ncnc3N2)cc1 (stereo not given) | i | 6% | 1 | 11 | 1.1 | 7
CCCOc1ccc(C2c3c(oc4cc(C)c(C)cc4c3=O)C(=O)N2CCCN(C)C)cc1OCC (stereo not given) | i | 3% | 1.1 | 3 | 1.1 | 5
